Pf growth 96h: Primary qHTS for delayed death inhibitors of the malarial parasite plastid, 96 hour incubation; Potency, µM (highest dose often 28.7 µM), actives largely listed as inhibitors; P. falciparum luciferase reporter growth, 96 h; hit rate 6.9% among 320,000
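Cell-based qHTS: luciferase-tagged P. falciparum in erythrocytes (2% hematocrit, 0.05% parasitemia final) incubated with compounds for 96 hours, 37 C, 5% CO2; luciferase detection reagent then added and luminescence measured.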
HCV inhibitor: qHTS Assay for Inhibitors of Hepatitis C Virus (HCV); Potency, µM (highest dose often 41.8 µM), hits mostly inhibitors; hit rate 3.4% among 340,000; AID 651820, 2012; Huh7.5.1 HCVcc-Cre infection, luciferase reporter, 44 h
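HCVcc-Cre virus at an moi near 0.5 was added right after compound to cells cultured 4 h from seeding (1,000 cells/well). Luciferase activity was determined 44 h later, 15 min after substrate addition at RT.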
NS1 function inh: qHTS Assay for Inhibitors of Influenza NS1 Protein Function; Potency, µM (titrated, usually from 46.1 µM); hit rate 0.4% among 270,000; calls by dose curve; also: actives are rising curves; nearly all actives have a fitted effect of over 50% in size
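A cell-based growth assay was used: compounds that relieve NS1-induced slow growth of budding yeast raise OD600. Assay medium was yeast nitrogen base with ammonium sulphate and -URA supplement, pH 6.0, with 2% galactose.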
SARS PLP yeast: qHTS of Yeast-based Assay for SARS-CoV PLP; hit rate 0.19% among 330,000; S. cerevisiae expressing SARS-CoV PLpro, growth rescue; AID 485353, 2010; Potency, µM (top dose mostly 32.9 µM), most hits filed as activators; calls by dose curve; also: nearly all actives have a fitted effect of over 55% in size
AMA1-RON2 inh: qHTS for Inhibitors of AMA1-RON; Towards Development of Antimalarial Drug Lead: Primary Screen. hit rate 0.2% among 360,000. AlphaScreen AMA1-biotinylated RON2 peptide binding. Potency, µM (highest dose often 58.2 µM), actives largely listed as inhibitors; also: nearly all actives have a fitted effect of over 45% in size
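AMA1 (3D7) with his tag at 25 nM final met compounds first, then biotinylated RON2 peptide at 25 nM; detection used donor plus acceptor beads, 10 µg/mL apiece, read by AlphaScreen after 30 min at room temperature.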
Pf growth 48h: Primary qHTS for delayed death inhibitors of the malarial parasite plastid, 48 hour incubation | hit rate 5.9% among 310,000 | P. falciparum luciferase growth in erythrocytes, 48 h | Potency, µM (highest dose often 28.7 µM), most hits filed as inhibitors
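Luciferase-expressing P. falciparum in infected erythrocytes (2% hematocrit, 0.1% parasitemia final) in RPMI 1640/0.5% Albumax were exposed to compound for 48 hours at 37 C, 5% CO2; growth read as luminescence.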
Each line names hits and unclear results; the compound was inactive in the other large screens. Most compounds without a hit are left out; they make up all but 12% or so of the library. Unless noted, calls follow the shape of the dose curve; as a rule, active = well fitted curve in the direction sought with a large enough effect; inconclusive = small, poorly fitted or top-dose-only effect, or another doubt; inactive = no such curve, though single readings can be large; an effect the other way counts as inactive or inconclusive.

N#CC1(NC(=O)CN2C(=O)c3ccc([N+](=O)[O-])cc3C2=O)CCCCC1	none (no result: NS1 function inh)
CCCc1cc(=O)[nH]c(SCC(=O)NC2(C#N)CCCCC2)n1	none (no result: NS1 function inh)
O=C(O)COc1ccc(NC(=O)c2ccc3c(c2)C(=O)N(C2CCCCC2)C3=O)cc1	Pf growth 48h inconclusive
N#CCCN/N=C(\Cc1nc2ccccc2[nH]1)c1ccccc1	Pf growth 96h inconclusive (no result: Pf growth 48h)
CC1CN(S(=O)(=O)c2ccccc2)C(C)N1C(=O)N1CCOCC1 (centres undefined)	none
Cc1ccc(CNC(=O)CN2C(=O)CSc3ccc(S(=O)(=O)N4CCC(C)CC4)cc32)cc1	Pf growth 96h inconclusive, Pf growth 48h inconclusive
COc1ccc(CN(CCC(c2ccccc2)c2ccco2)C(=O)c2ccco2)cc1 (centres undefined)	Pf growth 96h 12µM
COc1ccc(N2CC(C(=O)N[C@@H](CC(C)C)C(=O)NC3CCCC3)CC2=O)cc1 (some centres undefined)	Pf growth 96h inconclusive, Pf growth 48h inconclusive
Cc1cc(N/N=C/c2ccc(Cl)cc2)nc(NCc2ccccc2)n1	Pf growth 96h 0.74µM, HCV inhibitor 35µM, Pf growth 48h 1µM
O=C1c2ccccc2C(Nc2ccc(Cl)cn2)N1c1ccccn1 (centres undefined)	Pf growth 48h 11.7µM
COc1ccccc1CNC(=O)C(=O)NCC1CCCN1S(=O)(=O)c1cccs1 (centres undefined)	Pf growth 48h 11.7µM (no result: NS1 function inh)
CCCN(C(=O)CSCc1ccccc1C)c1c(N)n(Cc2ccccc2)c(=O)[nH]c1=O	Pf growth 48h inconclusive (no result: NS1 function inh)
CCN1C(=O)[C@H]2[C@@H](c3ccc(-c4cccc(Cl)c4)cc3)N[C@@](CC(C)C)(C(=O)OC)[C@H]2C1=O	none (no result: Pf growth 96h, NS1 function inh, Pf growth 48h)
COC(=O)c1cc2sc(Cl)cc2n1CC(=O)Nc1ccc(OC)c(OC)c1OC	Pf growth 48h 0.415µM
CCS(=O)(=O)N1CCN(C(C)CCc2ccccc2)CC1 (centres undefined)	Pf growth 96h 3.3µM, AMA1-RON2 inh inconclusive
CC(C)(C)OC(=O)[C@H](Cc1ccccc1)NC(=O)c1nc[nH]c1C(=O)N[C@@H](Cc1ccccc1)C(=O)OC(C)(C)C	Pf growth 96h inconclusive, HCV inhibitor inconclusive, Pf growth 48h 11.7µM
COc1cccc(C(=O)N2CCN(C3CCN(Cc4ccccc4)CC3)CC2)c1OC	none
Cc1cc(O)c(CN(C)C)c2c1C(=O)/C(=C/c1ccco1)O2	Pf growth 96h 5.2µM, Pf growth 48h 6.6µM
N#Cc1cccc(C(=O)OCC(=O)c2ccc3c(c2)NC(=O)CO3)c1	none (no result: NS1 function inh)
O=C(NCCc1ccccc1)c1ccc(NC(=O)C2CC2)cc1	none (no result: Pf growth 96h, NS1 function inh, SARS PLP yeast, Pf growth 48h)
CN(/N=C/c1ccc(O)cc1O)c1nc(-c2ccccc2)cc(-c2ccccc2)n1	Pf growth 96h 5.2µM, HCV inhibitor inconclusive, Pf growth 48h 9.3µM
CC=CC1=C(C(=O)O)N2C(=O)[C@H](NC(=O)[C@H](N)c3ccc(O)cc3)[C@@H]2SC1	Pf growth 96h inconclusive (no result: HCV inhibitor, NS1 function inh, SARS PLP yeast, AMA1-RON2 inh)
COC(=O)c1nnn(-c2nonc2N)c1CSc1nnc(N)s1	none (no result: NS1 function inh)
CCN1C(=O)[C@@H]2[C@@H](c3ccc(-c4ccc(OC)cc4)cc3)N3CCC[C@@]3(C(=O)OC)[C@@H]2C1=O	Pf growth 96h 11.7µM, HCV inhibitor inconclusive, Pf growth 48h 9.28µM (no result: NS1 function inh)
COc1ccc(-n2nc(C(=O)NCc3ccco3)c3c4ccccc4n(C)c3c2=O)cc1	none
COC(=O)C1CCc2c(ccc3c2CCCC3)C1=O (centres undefined)	none (no result: Pf growth 96h, NS1 function inh, SARS PLP yeast, Pf growth 48h)
COc1ccc(C)cc1NC(=O)NCCC1=CCCCC1	Pf growth 48h 14.7µM
COc1ccc(-c2sc(Nc3ccccc3)n[n+]2-c2ccc(F)cc2)cc1Br	Pf growth 96h 7.38µM, Pf growth 48h inconclusive
Cc1ccc(S(=O)(=O)N2CCN(c3nc(C)nc4sc5c(c34)CCC(C)C5)CC2)cc1 (centres undefined)	Pf growth 96h 7.4µM, Pf growth 48h inconclusive (no result: HCV inhibitor, AMA1-RON2 inh)
COc1ccc(CCNC(=O)c2cccnc2Cl)cc1OC	none (no result: Pf growth 96h, NS1 function inh, SARS PLP yeast, Pf growth 48h)
O=C(N/N=C/c1ccccn1)c1cccc([N+](=O)[O-])c1	Pf growth 48h inconclusive
O=C(CN1CCCCC1)NC(=O)NC1CCCC1	none (no result: NS1 function inh)
CC1CN(S(=O)(=O)c2cccc(C(=O)N(Cc3nnc(-c4ccccc4Cl)o3)C3CC3)c2)CC(C)O1 (centres undefined)	Pf growth 96h 11.7µM, HCV inhibitor inconclusive, Pf growth 48h inconclusive (no result: NS1 function inh)

Bioassay records deposited in PubChem BioAssay by National Center for Advancing Translational Sciences (NCATS).
